Test results taken from PubChem BioAssay (NCATS).
Inconclusive results are not listed. A number with no mark means an inactive call. Calls come from the whole dose curve; as a rule, active = well fitted inhibition curve with a large enough effect; inconclusive = small, poorly fitted or top-dose-only effect; inactive = flat fitted curve, though single readings scatter.

What follows are compounds tested against Lysine-specific demethylase 5B (Homo sapiens) (UniProt Q9UGL1) (assay: Optimization screen for KDM5B Histone Demethylases FDH coupled qHTS against the LOPAC library (AID 1347166; note: 0% is about no effect)). Conditions: KDM5B demethylation, FDH-coupled NADH fluorescence (FDH is formaldehyde dehydrogenase); at 57.5 µM (top of the series).
Lysine-specific demethylase 5B (Homo sapiens), sequence (Q9UGL1 whole entry, looked up): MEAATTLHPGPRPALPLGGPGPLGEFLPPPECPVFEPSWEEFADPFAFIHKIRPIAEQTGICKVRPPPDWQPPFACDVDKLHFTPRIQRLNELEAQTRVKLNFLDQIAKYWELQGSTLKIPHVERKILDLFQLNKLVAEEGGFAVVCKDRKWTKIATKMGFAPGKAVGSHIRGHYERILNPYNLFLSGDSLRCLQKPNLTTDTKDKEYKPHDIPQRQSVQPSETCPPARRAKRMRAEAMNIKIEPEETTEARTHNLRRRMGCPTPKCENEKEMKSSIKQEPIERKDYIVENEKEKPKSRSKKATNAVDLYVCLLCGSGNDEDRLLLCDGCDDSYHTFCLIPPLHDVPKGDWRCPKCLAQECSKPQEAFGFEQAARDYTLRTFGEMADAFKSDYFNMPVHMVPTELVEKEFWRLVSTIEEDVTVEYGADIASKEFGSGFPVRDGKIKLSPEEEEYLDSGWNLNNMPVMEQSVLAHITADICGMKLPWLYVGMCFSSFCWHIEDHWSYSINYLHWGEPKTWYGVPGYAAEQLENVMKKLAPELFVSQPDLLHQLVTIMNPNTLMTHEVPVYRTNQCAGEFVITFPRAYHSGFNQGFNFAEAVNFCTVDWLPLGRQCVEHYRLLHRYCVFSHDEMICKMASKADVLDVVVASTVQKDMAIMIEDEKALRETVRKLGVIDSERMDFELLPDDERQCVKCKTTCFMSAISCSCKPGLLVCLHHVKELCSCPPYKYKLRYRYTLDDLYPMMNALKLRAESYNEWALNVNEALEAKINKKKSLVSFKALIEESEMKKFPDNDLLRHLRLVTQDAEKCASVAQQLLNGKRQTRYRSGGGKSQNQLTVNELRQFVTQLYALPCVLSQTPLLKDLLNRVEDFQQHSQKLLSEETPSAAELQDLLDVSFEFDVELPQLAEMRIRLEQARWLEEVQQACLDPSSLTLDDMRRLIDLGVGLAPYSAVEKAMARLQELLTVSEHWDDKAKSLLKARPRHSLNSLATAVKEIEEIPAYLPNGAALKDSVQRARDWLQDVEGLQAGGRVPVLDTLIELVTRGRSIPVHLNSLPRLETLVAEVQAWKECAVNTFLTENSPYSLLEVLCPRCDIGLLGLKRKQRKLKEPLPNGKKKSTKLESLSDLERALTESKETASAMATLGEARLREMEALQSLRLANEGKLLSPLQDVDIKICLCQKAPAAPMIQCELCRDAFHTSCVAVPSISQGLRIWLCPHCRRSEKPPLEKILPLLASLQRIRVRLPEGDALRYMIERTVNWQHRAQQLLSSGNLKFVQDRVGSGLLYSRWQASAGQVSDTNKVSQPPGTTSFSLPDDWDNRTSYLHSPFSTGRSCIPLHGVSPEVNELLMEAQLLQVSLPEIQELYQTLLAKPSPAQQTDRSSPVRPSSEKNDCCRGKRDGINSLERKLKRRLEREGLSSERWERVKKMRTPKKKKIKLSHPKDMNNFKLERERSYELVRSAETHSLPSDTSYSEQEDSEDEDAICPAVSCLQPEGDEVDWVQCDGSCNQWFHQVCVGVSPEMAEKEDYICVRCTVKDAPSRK
In short: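 KDM5BDeltaAP (200nM final) in 50mM HEPES pH 7.5, 0.01% Tween-20 was preincubated with compound for 10 min at room temperature. A substrate mix of 12.5uM H3K4Me3, 25uM a-ketoglutarate, ascorbate, Fe2+, NAD+ and formaldehyde dehydrogenase was then added. NADH fluorescence (340/450 nm) was read initially and after 30 min.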
N[C@@H](Cc1c[nH]c2ccccc12)C(=O)O showed an activity, negative = inhibition of -20.4%. N[C@@H](CCCC(=O)O)C(=O)O was tested, and the activity, negative = inhibition was -3.82%. For CCCCC[C@H](CC(=O)NO)C(=O)N[C@H](C(=O)N1CCC[C@H]1CO)C(C)C, the activity, negative = inhibition was 9.91%. COC1(C2=NCCN2)COc2ccccc2O1 (stereo not drawn) showed an activity, negative = inhibition of -3.68%. Compound COc1cc(N)c(Cl)cc1C(=O)OCCN1CCCCC1 has an activity, negative = inhibition of -18.2%. COc1ccc2c(c1)CCC1C2CC[C@@]2(C)C1CC[C@@H]2NCCCCCCN1C(=O)C=CC1=O (stereo partly drawn) was tested, and the activity, negative = inhibition was -20.3%. Compound N=C(N)c1ccc(OCCCCCOc2ccc(C(=N)N)cc2)cc1 (tested in a mixture with another compound) has an activity, negative = inhibition of -13.6%. Compound Oc1ccc(Cn2cc[nH]c2=S)cc1 has an activity, negative = inhibition of -15.9%. Compound N[C@@H](Cc1ccc(O)c(I)c1)C(=O)O has an activity, negative = inhibition of -7.59%. With O=C(O)CCC/C=C\C[C@@H]1[C@@H](/C=C/[C@H](O)C2Cc3ccccc3C2)[C@@H](F)C[C@@H]1O the activity, negative = inhibition was -5.83%. In the case of NCCCCN, the activity, negative = inhibition is reported as -1.54%. With CC[n+]1c(/C=C/C=C2/N(C)c3ccccc3C2(C)C)sc2ccccc21 the activity, negative = inhibition was -25%. In the case of CCCCCCCCCC[Si](C)(C)CCC(=O)NC(Cc1ccc(C)cc1)c1ccccc1 (stereo not drawn), the activity, negative = inhibition is reported as -3.59%. For CN(C)CCCc1cc(C(=O)Nc2ccc(-c3ccncc3)cc2)ccc1O, the activity, negative = inhibition was -5.29%. In the case of COc1ccc(C(=O)NCc2cccnc2)cc1C(=O)NCc1cccnc1, the activity, negative = inhibition is reported as -3.95%. With OCC1NCC(O)C(O)C1O (stereo not drawn) the activity, negative = inhibition was -3.55%. CSc1nc(N)c2ncn([C@@H]3O[C@H](COP(=O)(O)OP(=O)(O)O)C(O)[C@H]3O)c2n1 (stereo partly drawn) gave an activity, negative = inhibition of -13.8%. In the case of COc1cc(CNC(=O)CCCCCCC(C)C)ccc1O, the activity, negative = inhibition is reported as -17%. For COc1cc(C(O)CO)ccc1O (stereo not drawn), the activity, negative = inhibition was -5.15%. Compound C=C1C[C@@]23CC[C@H]4[C@@](C)(CCC[C@@]4(C)C(=O)O)[C@@H]2CC[C@]1(O)C3 has an activity, negative = inhibition of -2.05%. C[C@H]1CC2C3CCC4=CC(=O)C=C[C@]4(C)[C@@]3(Cl)[C@@H](O)C[C@]2(C)[C@@]1(O)C(=O)CO (stereo partly drawn) was tested, and the activity, negative = inhibition was -1.11%. In the case of NC(Cc1cccc(-c2ccccc2CP(=O)(O)O)c1)C(=O)O (stereo not drawn), the activity, negative = inhibition is reported as -9.93%. N=C(N)SCCN gave an activity, negative = inhibition of -12%. OC[C@H]1O[C@H](n2cnc3c(N[C@H]4CCC[C@@H]4O)ncnc32)[C@H](O)[C@@H]1O showed an activity, negative = inhibition of -3.36%. With Cc1cc(Cn2cnc3c2C[C@@H](C(=O)O)N(C(=O)C(c2ccccc2)c2ccccc2)C3)ccc1N the activity, negative = inhibition was 0.747%. CCC1(O)CC2CN(CCc3c([nH]c4ccccc34)[C@@](C(=O)OC)(c3cc4c(cc3OC)N(C=O)C3[C@]45CCN4CC=C[C@@](CC)([C@@H](OC(C)=O)[C@]3(O)C(=O)OC)[C@H]45)C2)C1 (stereo partly drawn) was tested, and the activity, negative = inhibition was -9.11%. Compound C=CC[C@H](N)C(=O)O has an activity, negative = inhibition of -4.4%. CC1CCN=C(N)S1 (stereo not drawn) was tested, and the activity, negative = inhibition was -2.36%. In the case of O=C(O)/C(=C/c1c(C(=O)O)[nH]c2cc(Cl)cc(Cl)c12)c1ccccc1, the activity, negative = inhibition is reported as -2.54%. Compound NCC(O)(CS(=O)(=O)O)c1ccc(Cl)cc1 (stereo not drawn) has an activity, negative = inhibition of -2.36%. With CC(C)(C)c1ccc(/C=C/C(=O)Nc2ccc3c(c2)OCCO3)cc1 the activity, negative = inhibition was -12.1%. With C[C@@H](NCCc1ccc(O)cc1)[C@@H](O)c1ccc(O)cc1 the activity, negative = inhibition was -4.75%. COc1ccc(CCn2nnnc2C2(c3ccc(C)cc3)CC2)cc1 gave an activity, negative = inhibition of -4.62%. Compound Cc1ccc2c(c1)C(N1CCN(C)CC1)=Nc1cccnc1N2 has an activity, negative = inhibition of -6.11%. NC1CCN(O)C1=O (stereo not drawn) showed an activity, negative = inhibition of -8.73%. In the case of CCC1(O)CC2CN(CCc3c([nH]c4ccccc34)[C@@](C(=O)OC)(c3cc4c(cc3OC)N(C)C3[C@]45CCN4CC=C[C@@](CC)([C@@H](OC(C)=O)[C@]3(O)C(=O)OC)[C@H]45)C2)C1 (stereo partly drawn), the activity, negative = inhibition is reported as -13.4%. With CC(C)C[C@H](NC(=O)[C@H](O)[C@H](N)Cc1ccccc1)C(=O)O the activity, negative = inhibition was -4.3%. Compound NC(=O)CC[C@H](N)C(=O)O has an activity, negative = inhibition of -1.79%.
